Experimental data as given in PubChem BioAssay (NCI).
About 83,000 compounds went through this panel and 20% of them were active in at least one assay; those are over-represented in the sample as a whole.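 Cell lines were cultured in 96-well plates, exposed to a single compound concentration, and assessed for percent growth 48 hours later.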 The source made the active and inactive calls. Rule for the calls: active = growth percent below 10; inactive = the rest.

Columns and labels:
Test in all cases: NCI-60 one-dose screen, 48 h (100 = growth as untreated, 0 = no growth, -100 = all killed)
Details in all cases: 10 µM unless noted
NCI-H23 lung = tested on: NCI-H23 lung
NCI-H226 lung = tested on: NCI-H226 lung
NCI-H322M lung = tested on: NCI-H322M lung
HOP-62 NSCLC = tested on: HOP-62 NSCLC
NCI-H460 lung = tested on: NCI-H460 lung
HOP-92 NSCLC = tested on: HOP-92 NSCLC
NCI-H522 lung = tested on: NCI-H522 lung
A549/ATCC NSCLC = tested on: A549/ATCC NSCLC
786-0 renal = tested on: 786-0 renal
COLO 205 colon = tested on: COLO 205 colon
DU-145 prostate = tested on: DU-145 prostate
K-562 leukemia = tested on: K-562 leukemia
MALME-3M melanoma = tested on: MALME-3M melanoma
MDA-MB-231 breast = tested on: MDA-MB-231 breast
RXF 393 renal = tested on: RXF 393 renal
SF-268 CNS = tested on: SF-268 CNS
SF-295 CNS = tested on: SF-295 CNS
SF-539 CNS = tested on: SF-539 CNS
UACC-257 melanoma = tested on: UACC-257 melanoma
M14 melanoma = tested on: M14 melanoma

Measured: growth

Oc1cccc(-c2nc(N3CCOCC3)c3c4c(sc3n2)CCCC4)c1
inactive: NCI-H23 lung 56.3% | NCI-H226 lung 61.1% | NCI-H322M lung 56% | HOP-62 NSCLC 62% | NCI-H460 lung 44.1% | HOP-92 NSCLC 11.2% | NCI-H522 lung 42.2% | A549/ATCC NSCLC 51.7% | 786-0 renal 96.7% | COLO 205 colon 103% | DU-145 prostate 37.8% | K-562 leukemia 69.1% | MALME-3M melanoma 49% | MDA-MB-231 breast 43.2% | RXF 393 renal 16.3% | SF-268 CNS 36.8% | SF-295 CNS 75.6% | SF-539 CNS 50.6% | UACC-257 melanoma 69.7% | M14 melanoma 60.7%

Cc1ccc(NS(=O)(=O)c2ccc(-c3cnc(C4CC4)o3)cc2)cc1C
inactive: NCI-H23 lung 21.2% | NCI-H226 lung 47.6% | NCI-H322M lung 42.7% | HOP-62 NSCLC 33.7% | NCI-H460 lung 12.3% | HOP-92 NSCLC 29.6% | A549/ATCC NSCLC 27.1% | 786-0 renal 43.4% | DU-145 prostate 14.4% | MALME-3M melanoma 42.6% | MDA-MB-231 breast 40.1% | SF-268 CNS 52% | SF-295 CNS 10.3% | UACC-257 melanoma 49.8% | M14 melanoma 25.6%
active: NCI-H522 lung -7.94% | COLO 205 colon -10.1% | K-562 leukemia 9.36% | RXF 393 renal -3.66% | SF-539 CNS -13.6%

O=c1c(F)cn(Cc2ccccc2CCl)c(=O)n1Cc1ccccc1CCl
active: NCI-H23 lung -63.1% | NCI-H226 lung -22% | NCI-H322M lung -19.3% | HOP-62 NSCLC -51.7% | NCI-H460 lung -75% | HOP-92 NSCLC -77.5% | NCI-H522 lung -61.6% | A549/ATCC NSCLC 1.3% | 786-0 renal -54.7% | COLO 205 colon -75.3% | DU-145 prostate -51.3% | K-562 leukemia -6.67% | MALME-3M melanoma -28.1% | MDA-MB-231 breast -19.4% | RXF 393 renal -30.7% | SF-268 CNS -16% | SF-295 CNS -62.4% | SF-539 CNS -24.1% | UACC-257 melanoma -48.1% | M14 melanoma -63.6%

O=C1c2cc3c(cc2-c2c1c1ccc(Cl)cc1c(=O)n2CCCN1CCOCC1)OCO3
inactive: NCI-H23 lung 47.9% | NCI-H226 lung 24.9% | NCI-H322M lung 89.6% | HOP-62 NSCLC 26.2% | NCI-H460 lung 18.1% | HOP-92 NSCLC 80.4% | NCI-H522 lung 53.5% | A549/ATCC NSCLC 48.7% | 786-0 renal 34.2% | COLO 205 colon 54.8% | DU-145 prostate 26.9% | K-562 leukemia 44.5% | MALME-3M melanoma 85.2% | MDA-MB-231 breast 111% | RXF 393 renal 92.7% | SF-268 CNS 43.6% | SF-295 CNS 27.9% | SF-539 CNS 22.7% | UACC-257 melanoma 91.8% | M14 melanoma 25.3%

COc1ccc(-c2cc(NC(=O)Nc3ccc4ncsc4c3)no2)cc1
inactive: NCI-H23 lung 100% | NCI-H226 lung 101% | NCI-H322M lung 107% | HOP-62 NSCLC 111% | NCI-H460 lung 99.9% | HOP-92 NSCLC 105% | NCI-H522 lung 88.3% | A549/ATCC NSCLC 103% | 786-0 renal 99.1% | COLO 205 colon 125% | DU-145 prostate 108% | K-562 leukemia 101% | MALME-3M melanoma 112% | MDA-MB-231 breast 103% | RXF 393 renal 129% | SF-268 CNS 105% | SF-295 CNS 89.1% | SF-539 CNS 102% | UACC-257 melanoma 115% | M14 melanoma 106%

OCC(O)c1nc2ccc3[nH]ncc3c2c2c1CCCC2 (stereo not given)
active: NCI-H23 lung 2.08% | NCI-H226 lung -4.5% | NCI-H322M lung 8.59% | NCI-H460 lung 5.14% | HOP-92 NSCLC -10.3% | A549/ATCC NSCLC 6.34% | 786-0 renal 4.15% | COLO 205 colon 1.61% | MDA-MB-231 breast 1.65% | RXF 393 renal -58.4% | SF-268 CNS -3.77% | SF-295 CNS 9.19% | SF-539 CNS -39.1% | M14 melanoma 5.99%
inactive: HOP-62 NSCLC 10.6% | NCI-H522 lung 13.3% | DU-145 prostate 11.7% | K-562 leukemia 37.2% | MALME-3M melanoma 19% | UACC-257 melanoma 10.2%

C(=N/Nc1ncc(-c2cc3cc(-c4ccccc4)ccc3o2)s1)/c1cccs1
active: NCI-H460 lung 7.38%
inactive: NCI-H23 lung 99.9% | NCI-H226 lung 104% | NCI-H322M lung 33.8% | HOP-62 NSCLC 118% | HOP-92 NSCLC 105% | NCI-H522 lung 86.1% | A549/ATCC NSCLC 13.3% | 786-0 renal 101% | COLO 205 colon 72.4% | DU-145 prostate 97.2% | K-562 leukemia 96.6% | MALME-3M melanoma 97.8% | MDA-MB-231 breast 109% | RXF 393 renal 129% | SF-268 CNS 102% | SF-295 CNS 98.1% | SF-539 CNS 99.6% | UACC-257 melanoma 102% | M14 melanoma 111%

CCOC(=O)c1sc2nc(-c3cccc(O)c3)nc(N3CCOCC3)c2c1C
inactive: NCI-H23 lung 69.3% | NCI-H226 lung 82.8% | NCI-H322M lung 70.7% | HOP-62 NSCLC 68.5% | NCI-H460 lung 68.2% | HOP-92 NSCLC 30.8% | NCI-H522 lung 46.1% | A549/ATCC NSCLC 47.4% | 786-0 renal 67.7% | COLO 205 colon 105% | DU-145 prostate 38.9% | K-562 leukemia 60.5% | MALME-3M melanoma 62.7% | MDA-MB-231 breast 47.6% | RXF 393 renal 18.4% | SF-268 CNS 48.9% | SF-295 CNS 81% | SF-539 CNS 51.3% | UACC-257 melanoma 82.6% | M14 melanoma 69.2%

Cc1ccc2c(C(C[N+](=O)[O-])c3ccco3)c(-c3ccccc3)[nH]c2c1 (stereo not given)
active: NCI-H522 lung -11.7% | SF-295 CNS 7.56% | M14 melanoma 7.34%
inactive: NCI-H23 lung 51.3% | NCI-H226 lung 46.5% | NCI-H322M lung 53.3% | HOP-62 NSCLC 24% | NCI-H460 lung 13.9% | HOP-92 NSCLC 39.9% | A549/ATCC NSCLC 33.3% | 786-0 renal 31.2% | COLO 205 colon 21.8% | DU-145 prostate 49.6% | K-562 leukemia 11.5% | MALME-3M melanoma 47.1% | MDA-MB-231 breast 41.8% | RXF 393 renal 35.2% | SF-268 CNS 37.8% | SF-539 CNS 20.4% | UACC-257 melanoma 43.4%

Nc1n[nH]c2cc(F)c([C@@H]3Nc4ccc5[nH]ncc5c4[C@H]4C5CCC(C5)[C@@H]34)cc12 (stereo not given in full)
active: NCI-H460 lung -11.2% | NCI-H522 lung -19% | A549/ATCC NSCLC 8.81% | COLO 205 colon -26.9% | DU-145 prostate -7.54% | SF-268 CNS 9.83% | SF-295 CNS 6.25% | SF-539 CNS -31% | M14 melanoma -1.74%
inactive: NCI-H23 lung 26.4% | NCI-H226 lung 15% | NCI-H322M lung 54.7% | HOP-62 NSCLC 26.1% | HOP-92 NSCLC 45.7% | 786-0 renal 25.4% | K-562 leukemia 11.5% | MALME-3M melanoma 73% | MDA-MB-231 breast 35.8% | RXF 393 renal 54.2% | UACC-257 melanoma 53.1%

COc1ccc(C(=S)N2CCN(c3cccc(Cl)c3)CC2)cc1
inactive: NCI-H23 lung 101% | NCI-H226 lung 113% | NCI-H322M lung 98.3% | HOP-62 NSCLC 98.5% | NCI-H460 lung 96.7% | HOP-92 NSCLC 94.6% | NCI-H522 lung 108% | A549/ATCC NSCLC 91.7% | 786-0 renal 97.1% | COLO 205 colon 141% | DU-145 prostate 121% | K-562 leukemia 119% | MALME-3M melanoma 138% | MDA-MB-231 breast 101% | RXF 393 renal 160% | SF-268 CNS 102% | SF-295 CNS 111% | SF-539 CNS 92.2% | M14 melanoma 101%
active: UACC-257 melanoma -2.46%

O=C1c2ccccc2C(=O)c2c(N=Nc3[nH]c(=S)[nH]c3O)cccc21
active: NCI-H460 lung 7.32% | NCI-H522 lung -6.34% | K-562 leukemia 9.57% | RXF 393 renal -22.4% | SF-295 CNS 7.45% | SF-539 CNS -32.3% | M14 melanoma -15.8%
inactive: NCI-H23 lung 41.7% | NCI-H226 lung 28.3% | NCI-H322M lung 40.1% | HOP-62 NSCLC 25% | HOP-92 NSCLC 19.8% | A549/ATCC NSCLC 24.3% | 786-0 renal 22.6% | COLO 205 colon 19% | DU-145 prostate 16.3% | MALME-3M melanoma 45.4% | MDA-MB-231 breast 40.3% | SF-268 CNS 32.1% | UACC-257 melanoma 56.9%

CCn1c(Cc2ccccc2Nc2c(Cl)cccc2Cl)nnc1SCC(=O)NN1C(=O)/C(=C/c2cc(OC)c(O)c(OC)c2)SC1=S
inactive: NCI-H23 lung 48.3% | NCI-H226 lung 40.7% | NCI-H322M lung 42.2% | HOP-62 NSCLC 29.9% | NCI-H460 lung 22.1% | HOP-92 NSCLC 11.1% | A549/ATCC NSCLC 60.9% | 786-0 renal 26.3% | COLO 205 colon 44.9% | DU-145 prostate 48.8% | K-562 leukemia 19.4% | MALME-3M melanoma 40.4% | MDA-MB-231 breast 60.9% | RXF 393 renal 12.9% | SF-268 CNS 36.4% | SF-295 CNS 23.5% | SF-539 CNS 13% | UACC-257 melanoma 63.7% | M14 melanoma 19.5%
active: NCI-H522 lung -1.58%

COc1ccc(C(=O)COc2ccc(/C=C3\COc4ccc(OC)cc4C3=O)cc2)cc1
inactive: NCI-H23 lung 77.6% | NCI-H226 lung 85.9% | NCI-H322M lung 96.1% | HOP-62 NSCLC 110% | NCI-H460 lung 104% | HOP-92 NSCLC 77.7% | NCI-H522 lung 70.1% | A549/ATCC NSCLC 77.9% | 786-0 renal 90.5% | COLO 205 colon 122% | DU-145 prostate 107% | K-562 leukemia 33.7% | MALME-3M melanoma 90.2% | MDA-MB-231 breast 106% | RXF 393 renal 21.7% | SF-268 CNS 112% | SF-295 CNS 144% | SF-539 CNS 105% | UACC-257 melanoma 29.2% | M14 melanoma 95%
